Bioassay records deposited in PubChem by National Center for Advancing Translational Sciences (NCATS).
Tau fluor counter: counter-screen for tau fibril formation inhibitors | tau K18 P301L Alexa594 fluorescence, heparin fibrillization | Potency, µM (highest dose often 57.7 µM), without a hit: at the highest dose activity change, negative = decrease | 0.93% of 280,000 active | AID 1463; also: potency is read from the fitted curve at half-maximal effect; nearly all actives have a fitted effect of over 55% in size
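Human K18 P301L tau (15 uM unlabeled plus 0.24 uM Alexa 594-labeled, final) in 100 mM sodium acetate pH 7 was mixed with compound and 20 uM heparin and incubated 6 hr at 37 C.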
Tau fibril FP: tau fibrillization inhibition (FP); P10636; K18 P301L tau heparin fibrillization, Alexa594 FP, 6 h; Potency, µM (highest dose often 57.7 µM), for the others: at the top dose activity, negative = inhibition, actives largely listed as inhibitors; 0.39% of 280,000 active; also: potency is read from the fitted curve at half-maximal effect; nearly all actives have a fitted effect of over 55% in size
Target sequence (P10636 561-689 P618L limits assumed): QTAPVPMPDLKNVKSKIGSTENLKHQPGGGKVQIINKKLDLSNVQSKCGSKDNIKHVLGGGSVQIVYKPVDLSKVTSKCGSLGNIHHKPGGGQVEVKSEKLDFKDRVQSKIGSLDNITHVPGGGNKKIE
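FP of Alexa 594-tau after heparin (20 uM) induction. Substrate: human K18 P301L, 15 uM unlabeled, 0.24 uM labeled. Buffer 100 mM sodium acetate pH 7. 6 hr, 37 C.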
Coupling enz: inhibits coupling enzyme system, counter-screen for aldolase hits | coupling enzyme system counterscreen, AmpLite Red fluorescence | activity change, negative = inhibition, % at 58.2 µM, hits read low | 0.67% of 290,000 active; in the data active = activity change below about -30%
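Counterscreen lacking aldolase: glyceraldehyde-3-phosphate coupling-enzyme reagent preincubated 10 min at RT with compound (at 57.5 uM final), then substrate/coupling system with AmpLite Red added; fluorescence read at 525/598 nm after 20 min RT.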
JMJD2E inh: JMJD2E (human) inhibition; 1.6% of 230,000 active; Potency, µM (highest dose often 57.1 µM), without a hit: at the top dose activity change, negative = inhibition, usual class: inhibitors; JMJD2E catalytic domain, FDH-coupled NADH fluorescence (FDH is formaldehyde dehydrogenase);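 also: potency is read from the fitted curve at half-maximal effect; 0% = wells with enzyme and -100% = buffer wells without enzyme; nearly all actives have a fitted effect of over 50% in size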
Target sequence (B2RXH2 1-337 limits assumed): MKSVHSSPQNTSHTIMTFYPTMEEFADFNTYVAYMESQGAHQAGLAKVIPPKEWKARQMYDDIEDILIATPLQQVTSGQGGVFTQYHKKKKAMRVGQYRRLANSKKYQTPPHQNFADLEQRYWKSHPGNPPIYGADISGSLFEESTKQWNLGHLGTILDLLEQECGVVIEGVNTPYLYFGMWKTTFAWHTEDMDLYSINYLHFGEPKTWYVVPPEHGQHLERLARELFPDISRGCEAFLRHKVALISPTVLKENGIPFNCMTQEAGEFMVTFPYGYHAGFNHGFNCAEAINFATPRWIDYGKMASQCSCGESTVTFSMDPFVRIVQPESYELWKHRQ
Tau ThT inhib: inhibitors of human tau fibril formation, thioflavin T binding; P10636; recombinant tau K18 P301L (four-repeat tau fragment), heparin-induced fibrillization, ThT fluorescence; Potency, µM (doses to about 57.4 µM), without a hit: at the top dose activity, negative = inhibition, actives largely listed as inhibitors; 2.1% of 270,000 active; also: potency is read from the fitted curve at half-maximal effect; nearly all actives have a fitted effect of over 55% in size
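Aggregation was driven by heparin (20 uM final) acting on recombinant tau […] bearing P301L in 100 mM sodium acetate pH 7; fibrils were detected with Thioflavin T.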
An asterisk follows results filed as active; ? = inconclusive; · = not tested or not shown; ! = not active in a repeat; [ ] = dose if it differs, or a comment. A selection: hits, their analogues and other compounds. The true share with any hit is near 3%. Unless noted, calls follow the shape of the dose curve; as a rule, active = well fitted curve in the direction sought with a large enough effect; inconclusive = small, poorly fitted or top-dose-only effect, or another doubt; inactive = no such curve, though single readings can be large; an effect the other way counts as inactive or inconclusive. Unless noted, % is scaled to controls: 0 for no effect and ±100 for the full control effect.

SMILES	Tau fluor counter	Tau fibril FP	Coupling enz	JMJD2E inh	Tau ThT inhib
COC(=O)CCC(=O)OC1(C)C(=O)C=C2C=C(C3CC3)N(C3CCCCC3)C=C2C1=O (configuration not stated)	-11%[11.6 µM]	?	-41*	16µM*!	?
COc1ccc(CCC(=O)NCc2nc3cccnc3n2Cc2ccccc2)cc1	-3%	5%	·	·	4%
O=[N+]([O-])c1ccc(-n2nnnc2-c2ccccc2)cc1	-4%	10%	0	8%	-5%
Cc1cccc(NCC(=O)N/N=C\c2c[nH]c3ccccc23)c1	?	?	-2	1%	?
O=C(NC1CCCCC1)C(c1ccc(O)c(O)c1)N(C(=O)Cn1nnc2ccccc21)c1cccc(O)c1 (configuration not stated)	-6%	-4%	-8	16µM*	-7%
Nc1nonc1C(=O)N/N=C/c1cc(Br)ccc1O	-11%	9%	-5	3.5µM*	?
Cc1cc2c(NC(=O)Nc3ccc(C(F)(F)F)cc3)cccc2nn1	?	28µM*	-29	-25%	?
O=C(CCc1ccc(S(=O)(=O)N2CCOCC2)cc1)N/N=C/c1ccc(O)c(O)c1O	-30%	?	-31*	10µM*	25µM*
COc1ccc2[nH]c(=O)c(CNc3ccc(C)cc3C)cc2c1	-30%	-20%	-20	?	?
Oc1c(Cl)cc(Cl)cc1C=Nc1ccccc1N1CCCC1	?	-13%	-3	?	22µM*
Nc1c(C(=O)c2ccc(Br)s2)oc2ccccc12	?	13%	4	-6%	10µM*
Cn1nc(-c2ccccc2F)c2cc(C(=O)Nc3ccc4c(c3)OCCO4)sc21	7.9µM*[quencher]	?	-4	-27%	?
Cc1ccc(/C=N/NC(=O)CSc2nc3ccccc3n2C)s1	-9%	4%	-32*	-4%	-23%
COc1ccc(NC(=O)Cn2c(=O)n(CCC(=O)NCCc3ccc(OC)c(OC)c3)c(=O)c3ccccc32)cc1Cl	-12%	-14%	·	·	-6%
COc1cc(/C=N/N(C)C)cc(Br)c1O	-9%	6%	-1	-26%	-19%
Nc1ccc2nc3c(=O)n(C4CCCCC4)c(=O)[nH]c3nc2c1	-22%	2%	-15	?	1%
Cc1ccc(F)cc1NC(=O)Cn1c(=O)nc(-c2ccccc2F)c2cc(Cl)ccc21	-16%	-4%	·	·	11%
C/C(=N\Nc1cccc([N+](=O)[O-])c1)c1ccccc1O	5µM*[quencher]	?	-8	-8%	?
O=C(Nc1cc(Sc2nc3ccccc3s2)cc([N+](=O)[O-])c1)c1ccccc1F	13µM*[quencher]	?	-4	-2%	-15%
Cc1nc(NC2CCCCC2)c2nc(-c3ccccc3)n(CCN3CCCCC3)c2n1	-14%	4%	3	?	?
O=C(CSc1n[nH]c(=O)[nH]c1=O)N/N=C/c1ccccc1O	0%	-15%	0	14µM*	-1%
CCOCCCN(Cc1ccco1)C(=O)c1cc2c(s1)-c1c(C)cccc1OC2	-13%	0%	·	·	?
C/C(=N\Nc1ccc(Cl)c(C(=O)O)c1)c1ccc(N2CCOCC2)cc1	·	·	-1	·	·
C=CCNc1nc(-c2ccc([N+](=O)[O-])cc2)cs1	-20%	19%	-3	5%	7.1µM*
CCOC(=O)c1ccccc1NC(=O)Nc1ccc(OC)c(OC)c1	6%	9%	1	0%	7%
SMILES	Tau fluor counter	Tau fibril FP	Coupling enz	JMJD2E inh	Tau ThT inhib
CC1CCCN(C(=S)SCC(=O)c2cc(Br)cc(Br)c2O)C1 (configuration not stated)	?	?	-13	?	16µM*
CCOc1ccccc1C(=O)Nc1cc(-c2nc3cccnc3s2)ccc1C	-17%	3%	·	·	-9%
COc1cc(-c2noc(-c3ccc(NCc4cccnc4)c([N+](=O)[O-])c3)n2)cc(OC)c1OC	-16%	5%	·	·	-4%
COC(=O)C1=C(C(=O)OC)[C@@H]2N(Cc3ccccc3)c3ccccc3[C@@]23C[C@@H](C(=O)OC)N(S(=O)(=O)c2cccs2)C3=N1	-12%[11.6 µM]	2%[11.6 µM]	-1	-9%[11.4 µM]	-7%[11.5 µM]
Cc1nc2ccccc2c(=O)n1/N=C/c1ccc(O)c(O)c1O	·	·	-45*	·	·
CCCOc1ccc(Br)cc1-c1cc(-c2ccc(Cl)cc2)[nH]c1-c1ccncc1	7.9µM*[quencher]	?	-3	?	-13%
Cc1cccc(NC2=C(NCCO)C(=O)c3ccccc3C2=O)c1	?	?	-35*	?	25µM*
COc1cc(-c2nnc(SCC(=O)N3CCCc4ccccc43)o2)cc(OC)c1OC	-10%	?	·	·	?
CC(c1ccccc1)N1CCn2c(nc3cc(NC(=O)c4cccs4)ccc32)C1 (configuration not stated)	?	-2%	-3	?	?
Cc1ccccc1OCc1ccc(-c2nc(C#N)c(NCc3cccnc3)o2)o1	18µM*[quencher]	?	·	·	?
O=C(CCc1ccc(O)cc1)c1c(O)cc(O)cc1O	?	2%	0	32µM*!	?
c1ccc(Nc2cccc(Nc3ccccc3)c2)cc1	11µM*[quencher]	-1%	-3	-17%	?
CCN(CCC(=O)Nc1cc(OC)cc(OC)c1)Cc1ccccc1	-4%	6%	-40*	?	-3%
Cc1ccc(S(=O)(=O)N(C)C)cc1NC(=S)Nc1cccc2ccccc12	·	·	-3	·	·
COc1cc2c(C#N)c(N3CCN(c4ccccc4OC)CC3)nc(N)c2c(N)n1	13µM*[quencher]	-10%	-52*	?	18µM*
CCCc1c(O)nc(SC2CC(=O)N(c3cc(OC)ccc3OC)C2=O)[nH]c1=O (configuration not stated)	3%	3%	4	1%	-4%
Cc1ccc(Nc2c(-c3ccccc3O)nc3ccc(Br)cn23)cc1	-13%	-6%	·	·	-5%
CCOC(=O)c1c(-c2ccccc2)csc1NC(=O)c1ccc(N2C(=O)CCC2=O)cc1	-12%	-5%	-3	-4%	0%
CC(C)c1ccc(NC(=O)c2ccc(CN3CC(=O)N4CCCCC4C3=O)cc2)cc1 (configuration not stated)	-20%	0%	·	·	-16%
